HCV inhibitor: inhibitors of hepatitis C virus infection; Huh7.5.1 HCVcc-Cre infection, luciferase reporter, 44 h; Potency, µM (top dose mostly 41.8 µM), hits mostly inhibitors; 340,000 tested, 3.4% active
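Cells seeded at 1,000/well and cultured 4 h, then compounds added followed by HCVcc-Cre virus (~0.5 moi). After 44 h further culture, luciferase substrate was added, plates held 15 min at room temperature, and luminescence read for 15 sec.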
Pf growth 96h: P. falciparum growth inhibition at 96 hours; P. falciparum luciferase reporter growth, 96 h; Potency, µM (highest dose often 28.7 µM), actives largely listed as inhibitors; 320,000 tested, 6.9% active; AID 504834
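Two-generation exposure (96 h) targets delayed-death phenotype. Reporter parasites carrying integrated firefly luciferase, in red cells at 2% hematocrit and 0.05% parasitemia final, kept at 37 C, 5% CO2; luminescence loss indicates inhibition.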
AmpC no deterg: AmpC beta-lactamase inhibition without detergent; AmpC nitrocefin hydrolysis, absorbance 480 nm, 0.0001% Triton; 330,000 tested, 0.52% active; Potency, µM (top dose mostly 57.1 µM), hits mostly inhibitors; P00811; note: nearly all actives have a fitted effect of over 20% in size
Target sequence (P00811 whole entry, looked up): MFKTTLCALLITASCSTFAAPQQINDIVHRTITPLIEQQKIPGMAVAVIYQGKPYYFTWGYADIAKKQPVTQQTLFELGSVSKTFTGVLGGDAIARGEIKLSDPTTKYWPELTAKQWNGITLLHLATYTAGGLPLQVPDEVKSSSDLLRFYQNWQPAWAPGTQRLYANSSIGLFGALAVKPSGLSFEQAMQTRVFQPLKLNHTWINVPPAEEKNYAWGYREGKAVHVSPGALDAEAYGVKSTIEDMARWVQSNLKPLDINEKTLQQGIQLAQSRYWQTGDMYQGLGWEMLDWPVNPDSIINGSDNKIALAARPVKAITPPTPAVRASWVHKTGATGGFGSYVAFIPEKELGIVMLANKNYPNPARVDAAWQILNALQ
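20 mM phosphate pH 7.0 + 0.01% (detergent screen) or 0.0001% Triton X-100; 5.3 nM AmpC reagent; cpd preinc 15 min RT; nitrocefin (800 uM stock) to start; A480 q20 s × 4 min; Activity was normalised to no-enzyme and no-compound control wells.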
AMA1 RON2 block: AMA1-RON2 (P. falciparum) interaction inhibition; AlphaScreen AMA1-biotinylated RON2 peptide binding; Potency, µM (highest dose often 58.2 µM), most hits filed as inhibitors; 360,000 tested, 0.2% active; AID 720542; note: nearly all actives have a fitted effect of over 45% in size
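AMA1 (3D7) with his tag at 25 nM final met compounds first, then biotinylated RON2 peptide at 25 nM; detection used donor plus acceptor beads, 10 µg/mL apiece, read by AlphaScreen after 30 min at room temperature.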
AmpC inh detg: blocks E. coli AmpC beta-lactamase in detergent assay; P00811; 370,000 tested, 0.041% active; AmpC hydrolysis of nitrocefin, absorbance 480 nm, 0.01% Triton; Potency, µM (titrated, usually from 114 µM), usual class: inhibitors; note: nearly all actives have a fitted effect of over 25% in size
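20 mM phosphate pH 7.0 + 0.01% (detergent screen) or 0.0001% Triton X-100; 5.3 nM AmpC reagent; cpd preinc 15 min RT; nitrocefin (800 uM stock) to start; A480 q20 s × 4 min; Activity was normalised to no-enzyme and no-compound control wells.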
Pf growth 48h: P. falciparum growth inhibition at 48 hours (one generation); AID 504832; P. falciparum luciferase growth in erythrocytes, 48 h; Potency, µM (titrated, usually from 28.7 µM), hits mostly inhibitors; 310,000 tested, 5.9% active
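Compounds are pin-transferred into medium, infected erythrocytes (2% hematocrit, 0.1% parasitemia final) are added, and plates sit one parasite generation at 37 C in 5% CO2. Detection reagent is then added and luminescence measured.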
Hits are given with their value; - = inactive; ? = inconclusive; . = no result shown; [ ] = another dose, or the depositor's remark. Most compounds without a hit are left out; they make up all but 11% or so of the library. Calls come from the whole dose curve; as a rule, active = well fitted curve in the direction sought with a large enough effect; inconclusive = small, poorly fitted or top-dose-only effect, or another doubt; inactive = no such curve, though single readings can be large; an effect the other way counts as inactive or inconclusive.

SMILES	HCV inhibitor	Pf growth 96h	AmpC no deterg	AMA1 RON2 block	AmpC inh detg	Pf growth 48h
CC1=NN(c2ccc(C(=O)OC(C)C)cc2)C(=O)/C1=C\C=C\c1ccco1	?	?	-	-	-	2.94µM
COc1ccc(NC(=O)C2=C(C)Nc3c(C(=O)Nc4ccc(C)cc4)cnn3C2c2cccc(Cl)c2)cc1 (centres undefined)	.	.	.	.	-	.
O=C(/C=C/c1ccc(O)c(O)c1)OC(Cc1ccc(O)c(O)c1)C(=O)O (centres undefined)	10µM	-	-	-	?	?
O=C(Nc1ccc(N2CCOCC2)cc1)C1CC(=O)N(c2ccc(F)cc2)C1 (centres undefined)	-	10µM	-	-	-	-
CCN(CC)c1ccc(NC(=O)c2c(C)nn(-c3ccc(F)cc3)c2-n2cccc2)c(C)c1	.	.	.	.	-	.
COc1ccc(C)cc1NC(=O)c1cc(S(=O)(=O)N2CCc3ccccc3C2)ccc1F	.	.	.	.	-	.
COc1cc(-c2nc3ccccn3c2NCC2CCCO2)ccc1O (centres undefined)	-	-	-	-	?	-
COc1cc(Cl)c(NC(=O)c2cc(S(=O)(=O)N3CCOCC3)cn2C)c(OC)c1	.	.	.	.	-	.
CS(=O)(=O)N1CCc2cc(-c3csc(NCC4CCCO4)n3)ccc21 (centres undefined)	-	?	-	-	-	9.28µM
COc1cc(NC(=O)c2cc(-c3ccccc3Cl)on2)cc(OC)c1OC	1.12µM	11.7µM	-	-	-	-
O=[N+]([O-])c1cccc(/C=N\N2CCN(c3ccc(Cl)cc3)CC2)c1	-	8.3µM	-	-	-	-
CCOC(=O)c1ccc(CC2S/C(=C(\C#N)C(C)=O)NC2=O)cc1 (centres undefined)	-	?	-	-	-	.
CN(C)S(=O)(=O)c1cccc(NC(=O)c2cc(-c3cccs3)nc3ccccc23)c1	?	?	-	-	?	-
C[n+]1c(-c2ccccc2)c2cc(N)ccc2c2ccc(N)cc21	2.51µM	-	-	?	?	?
C[C@H]1COC[C@@H](C/C=C/c2ccccc2)N1c1ccccc1	.	.	.	-	.	.
CC1CCN(c2ccc(C(=O)NCc3ccco3)cc2[N+](=O)[O-])CC1	?	1.2µM	-	-[2.32 µM]	-	0.83µM
CC(C)c1ccc(Nc2ncnc3onc(-c4ccc(F)cc4)c23)cc1	.	.	.	.	-	.
COc1ccccc1NC(=O)Cn1c(=O)n(Cc2ccccc2)c(=O)c2sc3ccccc3c21	.	.	.	.	-	.
Cc1ccc(C)c(NC(=O)c2ccc3c(c2)N(Cc2ccc(F)cc2)C(=O)CS3=O)c1 (centres undefined)	?	-	-	-	-	3.3µM
CCOC(=O)CC(NS(=O)(=O)c1cc(-c2cc(C)no2)ccc1C)c1ccc(C)cc1 (centres undefined)	.	.	.	.	-	.
COc1cc(C2c3[nH]c4ccccc4c3C[C@H]3C(=O)N(CCO)CC(=O)N23)cc(OC)c1OC (some centres undefined)	-	-	-	-	-	?
Cn1c(N)c(C(=O)COC(=O)Cc2ccccc2)c(=O)n(C)c1=O	-	.	-	-	.	.
COc1ccc(S(=O)(=O)N2CCN(c3ccccc3)CC2)cc1-c1noc(C)n1	.	.	.	.	-	.
O=C(NC1CCCCC1)C(c1cccs1)N(CCCN1CCOCC1)C(=O)c1ccc(-c2ccccc2)[nH]1 (centres undefined)	?	-	-	-	-	1.7µM
COC(=O)c1cccc(N(C(=O)c2ccco2)C(C(=O)NC2CCCC2)c2ccc(N3CCOCC3)cc2)c1 (centres undefined)	-	-	-	-	-	10µM
SMILES	HCV inhibitor	Pf growth 96h	AmpC no deterg	AMA1 RON2 block	AmpC inh detg	Pf growth 48h
CCN(CC)CCn1c2c(c(SCC(=O)Nc3ccc(C)c(F)c3)nc1=O)CCCC2	-	?	-	-	?	7.38µM
CCOc1ccc(C(=O)Nc2ccc3oc(-c4ccc5ccccc5c4)nc3c2)cc1	.	.	.	.	-	.
CN1CCN(c2cc3c(nn2)Oc2ccccc2N3C)CC1	.	-	.	.	.	-
CC1CCN(S(=O)(=O)c2ccc3nc(NCc4ccccc4)ccc3c2)CC1	.	.	.	.	-	.
COCCN1C=C(C(=O)OC)C(c2ccc(OC)c(OC)c2)C(C(=O)OC)=C1	?	.	-	-	-	-
N#Cc1ccc(OCC(O)CN2CCC(C(O)(c3ccccc3)c3ccccc3)CC2)cc1 (centres undefined)	10µM	?	-	-	-	?
CCOc1ccc(C2c3[nH]c4ccccc4c3C[C@H]3C(=O)N(C4CCN(Cc5ccccc5)CC4)CC(=O)N23)cc1OC (some centres undefined)	?	?	-	-	-	-[0.00184 µM]
COc1ccc(Cl)cc1S(=O)(=O)N(C)CC(=O)N1CCCC1	-	5.9µM	-	-	-	-
CCOc1ccc(S(=O)(=O)c2cc3cccc(OCC)c3oc2=O)cc1	.	.	.	.	-	.
CCOc1ccc(-c2[nH]ncc2Oc2cccc(OC)c2)c(O)c1	?	?	-	-	-	?
O=C(NCCc1ccccc1Cl)c1cc(COc2ccc(F)cc2F)on1	11µM	.	.	-	.	.
Cc1ccc(NC(=O)c2cnc3sc(N4CCOCC4)nn3c2=O)cc1N(C)C	.	.	.	.	-	.
O=C(C1CCN(S(=O)(=O)c2ccc(Cl)cc2)CC1)N1CCOCC1	-	-	-	-	-	.
CCn1c(CCNC(=O)c2ccc(Cl)c(Cl)c2)nnc1SCCOc1ccc(OC)cc1	-	10.4µM	-	-	-	?
COc1ccc(C(=O)NCC2(c3ccc(OC)c(OC)c3)CCCC2)c(OC)c1	14µM	?	-	-	-	12µM
Cc1ccccc1NC(=O)NCC1CCN(c2ccc(S(=O)(=O)N3CCOCC3)cc2)CC1	35.5µM	-	-	-	-	?
CCOc1cc(CNC(=O)C2CCN(c3nc4ccccc4[nH]3)CC2)cc(OCC)c1OCC	.	.	.	.	-	.
O=C(NCC1CCCO1)c1ccc2c(c1)N(Cc1ccccc1)C(=O)CS2=O (centres undefined)	-	-	?	-	-	?
O=S(=O)(NCCc1nnc2ccc(SCc3c(F)cccc3Cl)nn12)c1ccccc1	.	.	.	.	-	.
Cc1c(C(=O)N(CC(C)C)c2c(N)n(Cc3ccccc3)c(=O)[nH]c2=O)sc2nc3n(c(=O)c12)CCC3	-	?	-	-	?	8.3µM
CC1=C/C(=N\OS(=O)(=O)c2ccccc2)C(C)=CC1=O	?	4.15µM	-	?	-	.
CCOC(=O)c1ccc(CN(Cc2ccccc2C)S(=O)(=O)c2ccc(F)c(C(=O)Nc3cccc(OC)c3)c2)cc1	.	.	.	.	-	.
COCCn1c(=O)[nH]c2cc(C(=O)NCc3ccccc3)ccc2c1=O	?	1.5µM	-	-	-	.
COc1cccc(Cn2c(=O)n(CC3CCC(C(=O)N4CCOCC4)CC3)c(=O)c3sccc32)c1 (centres undefined)	.	.	.	.	-	.
COc1cc2c(cc1NC(=O)c1ccc3c(c1)OCO3)oc1ccccc12	14µM	-	-	-	-	-
Cc1nc(-c2ccccc2)cc(N2CCCC2)n1	8.91µM	-	-	-	-	-
C#CCOCCOCCOCCNc1nc(N2CCN(C(=O)[C@H]([C@@H](C)CC)n3cc([C@@H](N)CO)nn3)CC2)nc(N2CCN(C(=O)[C@H](Cc3cc4ccccc4[nH]3)n3cc([C@@H](N)Cc4ccc(O)cc4)nn3)CC2)n1	.	2.9µM	-	.	-	-
